For 27 compounds, activation and Potency results are on record in PubChem BioAssay (NCATS).

Records with an inconclusive call do not appear. Unmarked numbers belong to inactive results. Active and inactive are the calls of the source. Calls follow the shape of the dose curve; as a rule, active = well fitted activation curve with a large enough effect; inconclusive = small, poorly fitted or top-dose-only effect; inactive = no such curve, though single readings can be large or run the other way.
Potency is read from the fitted curve at half-maximal effect.

This assay deals with Cellular tumor antigen p53 (Homo sapiens) (UniProt P04637). The assay can be described thus: Primary qHTS for small molecule compounds that upregulate eGFP-tagged delta133p53alpha (in N-terminal) cells. (AID 2060322). Also: nearly all actives have a fitted effect of over 75% in size.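 As to activation: series mostly up to about 56 µM; 0% = DMSO vehicle and 100% = reference activator.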 The conditions noted are these: NCI-H358 eGFP-delta133p53alpha fluorescence, 24 h; activation: stronger effect = higher value. The essentials: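 NCI-H358 cells pre-induced 24 h with 10 ng/ml doxycycline to express N-terminal eGFP-delta133p53alpha, then dosed 24 h at 37C without doxycycline; fixed, Hoechst-stained, GFP intensity by laser scanning cytometry, normalized to DMSO (0%) and 57.5 uM 5-azacytidine (100%).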
Cellular tumor antigen p53 (Homo sapiens), sequence (P04637 whole entry, looked up): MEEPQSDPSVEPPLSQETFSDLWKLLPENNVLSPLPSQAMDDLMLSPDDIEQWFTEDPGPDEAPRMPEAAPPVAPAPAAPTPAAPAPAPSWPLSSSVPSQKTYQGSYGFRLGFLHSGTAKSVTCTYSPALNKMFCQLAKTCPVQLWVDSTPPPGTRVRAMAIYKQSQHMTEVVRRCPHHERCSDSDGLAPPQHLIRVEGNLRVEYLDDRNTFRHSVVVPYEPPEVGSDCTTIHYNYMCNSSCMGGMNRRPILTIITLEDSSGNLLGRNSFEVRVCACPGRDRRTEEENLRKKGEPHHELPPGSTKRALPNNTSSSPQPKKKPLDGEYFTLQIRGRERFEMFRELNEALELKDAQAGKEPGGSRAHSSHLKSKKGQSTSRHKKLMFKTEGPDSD
Background: qHTS replaces the single test concentration by a dilution series.
For the compound `C=C1CC2[C@@]3(C)C=CC(=O)C(C)(C)C3=C(O)C(=O)[C@@]2(C)C2(C(=O)OC)C(=O)C(C)OC(=O)[C@@]12C` (some centres not stated), the activation was -3.82%. For the compound `CCCCC(=O)N(Cc1ccc(-c2ccccc2-c2nn[nH]n2)cc1)C(C(=O)O)C(C)C` (configuration not stated), the activation was 0%. For the compound `COc1cc(C2Oc3c(OC)cc(CCCO)cc3C2CO)ccc1O[C@H]1O[C@H](C)[C@@H](O)[C@H](O)[C@@H]1O` (some centres not stated), the activation was -13.7%. Consider `COC(=O)[C@@H](NC(=O)[C@H](CC(C)C)NC(=O)N(Cc1ccccc1)C[C@@H](O)[C@H](Cc1ccccc1)NC(=O)OC(C)(C)C)C(C)C`, for which the activation is 19.7%. On to `O=C(/C=C/c1ccc(O)cc1)OC1[C@H](O)CC(O)(C(=O)O)C[C@H]1O` (some centres not stated), for which the activation was -0.763%. Regarding `C=C1C(O)C(OC(=O)c2ccccc2)C2C(C)(C(=O)O)CCCC2(C)C1CC/C(C)=C\CO` (configuration not stated), the activation is 11.5%. On to `CC(C)C(NC(=O)c1ccc(O)cc1)C(=O)N1CCCC1C(=O)Nc1c(O)cccc1C(=O)O` (configuration not stated), for which the activation was -0.763%.

On to `CC/C=C\[C@H](O)[C@H](O)C1=C(C)C(=O)[C@]2(O1)C(=O)N[C@@](OC)(C(=O)c1ccccc1)[C@@H]2O`, for which the activation was -6.87%. With `C[C@H]1CCN2C[C@]34C[C@@]5(C(=O)Nc6c5ccc5c6OC=CC(C)(C)O5)C(C)(C)C3C[C@]12C(=O)N4C` (some centres not stated), the activation was 5.34%. On to `CC1OC(O[C@@H]2[C@@H](O)[C@H](OC(=O)[C@]34CCC(C)(C)C[C@H]3C3=CCC5[C@@]6(C)CC[C@H](O[C@@H]7O[C@H](C(=O)O)[C@@H](O)[C@H](O[C@@H]8OC[C@@H](O)[C@H](O)[C@H]8O)[C@H]7O[C@@H]7O[C@H](CO)[C@H](O)[C@H](O)[C@H]7O)[C@@](C)(C=O)C6CC[C@@]5(C)[C@]3(C)C[C@H]4O)O[C@H](C)[C@@H]2OC2OC(C)C(OC3OCC(O)C(O)C3O)C(O)C2O)C(O)C(O)C1O` (some centres not stated), for which the activation is -3.57%.

Take `CC(=O)OCC1=C[C@@H]2OC(=O)C3=CO[C@@H](O[C@@H]4O[C@H](CO)[C@@H](O)[C@H](O)[C@H]4O)[C@H]1[C@@H]32`: the activation was -16.8%.

Consider `CC1CC(=O)C2=C(O1)OC1(C)CCC3C(C)(C)C=CC(=O)C3(C)C1C2` (configuration not stated), for which the activation is -29.5%. `O[C@@](Cc1ncc(CC2(C(F)(F)F)CC2)[nH]1)(c1ccc(-n2cccn2)cc1)C(F)(F)F`: the activation is -3%. Still for that read-out and setting: then `C=C1C(=O)O[C@H]2[C@H]1[C@@H](OC(=O)C(C)CO)C[C@@]1(C)[C@H](O)CCC(=O)[C@H]21` (some centres not stated), with -11.5%; and `CC(C)C[C@H](CC(=O)NO)C(=O)N[C@@H](Cc1ccc2ccccc2c1)C(=O)N[C@@H](C)C(=O)NCCN`, with -11.7%; and `Cc1ccc(C)c(NC(=O)[C@@H]2CCCN2S(=O)(=O)c2cccc3cccnc23)c1`, with -4.33%. Consider `CC1OC(OCC2OC(OC3CCC4(C)C(CCC5(C)C4CC=C4C6CC(C)(C)CCC6(C(=O)OC6OC(CO)C(O)C(O)C6O)CCC45C)C3(C)CO)C(O)C(O)C2O)C(O)C(O)C1O` (configuration not stated), for which the activation was -9.92%. For `CCNC(=O)C1OC(n2cnc3c(N)nc(NCCc4ccc(CCC(=O)O)cc4)nc32)C(O)C1O` (configuration not stated), the activation was -5.73%. With `COc1cccc(-c2cn(-c3ccc(CCN4CCC(O)CC4)cc3)c3ncnc(N)c23)c1`, the Potency was 6.01 µM (active).

As for `NCCCNc1ccc(Nc2nccc(Nc3cc(C4CC4)[nH]n3)n2)cc1`, the Potency was 1.51 µM (active).

For `CC1CCCC(O)CCC/C=C/c2cc(OS(=O)(=O)O)cc(O)c2C(=O)O1` (configuration not stated), the activation was -19.8%. Consider `COc1cc2c(cc1OC)CN(C(=O)[C@@H](NCc1ccncc1)C(C)(C)C)CC2`, for which the activation was 5.25%. `C=CC1C(O[C@@H]2O[C@H](CO)[C@@H](O)[C@H](O)[C@H]2O)OC=C(C(=O)OC)C1Cc1nccc2c1[nH]c1ccccc12` (some centres not stated): the activation is 19.6%. `C[C@H](NC(c1cccc2[nH]c(=O)c(=O)[nH]c12)P(=O)(O)O)c1ccc(Br)cc1` (some centres not stated): the activation was -12.3%. On the same count and under the same terms, then `COc1ccc(CNC(=O)c2sc3nc(C)cc(C)c3c2N)cc1`, with -8.11%; and `O=C(O)/C=C/c1ccc2occc2c1O[C@@H]1O[C@H](CO)[C@@H](O)[C@H](O)[C@H]1O`, with 8.4%; and `C=C[C@H]1[C@H](O[C@@H]2O[C@H](CO)[C@@H](O)[C@H](O)[C@H]2O)OC=C(C(=O)OC)[C@H]1C[C@@H]1N[C@H](C(=O)O)Cc2c1[nH]c1ccccc21`, with -4.58%.
